Shown are actives, neighbours in structure and some others; about 8% of the full set was active somewhere.
KB-V1 cytotox: kills drug-selected multidrug resistant KB-V1 cells; KB-V1 MDR cells viability, CellTiter-Glo, 72 h; Potency, µM (top dose mostly 46.1 µM), actives largely listed as cytotoxic; 400,000 tested, 3.4% active; AID 1347076; further: on the % scale 0 is the no-effect control and ±100 the full control effect; nearly all actives have a fitted effect of over 60% in size
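Cytotoxicity toward P-gp-expressing KB-V1 cells was determined as loss of CellTiter-Glo luminescence after 72 h at 37 degrees C. Compounds were tested in quantitative HTS format across a concentration range, with curves fitted to normalized data.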
MCF10A rerep: DNA re-replication induction in MCF 10a cells; MCF 10A DNA re-replication, Hoechst nuclear intensity, 48 h; Potency, µM (titrated, usually from 46.1 µM), inactives show top-dose activity, positive = re-replication, hits mostly activators; 350,000 tested, 2.9% active; AID 624296; further: % of control where 0% means no effect; nearly all actives have a fitted effect of over 50% in size
HT1080 IDH1KD tx: HT-1080 IDH1 knockdown cell toxicity (counter line); Potency, µM (highest dose often 46.1 µM), inactives show top-dose activity, negative = toxicity, actives largely listed as cytotoxic; HT-1080 IDH1 knockdown viability, ATP luminescence, 48 h; 360,000 tested, 2% active;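 further: 0% = DMSO wells and -100% = cell-free medium wells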
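Knockdown cells (IDH1KD HT-1080) received compounds 2 h after plating at 750 cells/well and were kept 48 h at 37 °C in 5% FBS RPMI. A CellTiter-Glo luminescence read gave % activity for curve fitting.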
KB-3-1 cytotox: KB-3-1 parental cell cytotoxicity. KB-3-1 viability, CellTiter-Glo ATP luminescence, 72 h. Potency, µM (titrated, usually from 46.1 µM), hits mostly cytotoxic. 400,000 tested, 1.4% active. AID 1347075; further: on the % scale 0 is the no-effect control and ±100 the full control effect; nearly all actives have a fitted effect of over 60% in size
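KB-3-1 cells, DMEM (no phenol red) + 10% FBS; compound by pin transfer, 72 h, 37 °C. Readout: CellTiter-Glo luminescence after 10 min. Data normalized, curve-fitted.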
SW480 rerep: inducers of DNA re-replication in SW480 colon cancer cells; SW480 DNA re-replication, Hoechst DNA content imaging, 48 h; Potency, µM (series often up to 46.1 µM), for inactives: at the highest dose re-replication activation, hits mostly activators; 340,000 tested, 1.8% active; further: % of control where 0% means no effect; nearly all actives have a fitted effect of over 55% in size
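First, 250 cells per well were seeded. Next, compound or vehicle (23 nL) was pinned in, plates sat 48 hr at 37 C. Finally Hoechst was added for 40 min before fluorescence scanning.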
HT1080-NT tox: kills 2HG-producing HT-1080-NT fibrosarcoma cells. HT-1080-NT fibrosarcoma viability, CellTiter-Glo ATP luminescence, 48 h. AID 686970. Potency, µM (top dose mostly 46.1 µM), without a hit: at the highest dose activity, negative = less viability, actives largely listed as cytotoxic. 360,000 tested, 1.6% active;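 further: NT is the 2HG producing partner of a matched IDH1 knockdown line; 0% = DMSO-treated cells and -100% = media-only wells without cells; nearly all actives have a fitted effect of over 55% in size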
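Read-out is CellTiter-Glo luminescence after 10 minutes at room temperature, following 48 hours' compound treatment of HT-1080-NT cells (750 cells/well, RPMI, 5% FBS, 37 degrees C).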
Starred values were filed as active, the others as inactive. The call rests on the fitted dose curve; in most records, active means well fitted curve in the direction sought with a large enough effect; inconclusive means small, poorly fitted or top-dose-only effect, or another doubt; inactive means no such curve, though single readings can be large; an effect the other way counts as inactive or inconclusive. Potency means the concentration at half of the fitted maximal effect.

CCCCn1c(=O)nc2n(-c3ccc(Br)cc3)c3ccccc3cc-2c1=O was read as KB-V1 cytotox inactive and KB-3-1 cytotox inactive.
For O=C(NCC1CCCO1)c1nc2c(nnn2Cc2ccc(F)cc2)c(=O)[nH]1 (centres undefined) the results were KB-V1 cytotox inactive, MCF10A rerep 18.7%, HT1080 IDH1KD tx -7.3%, KB-3-1 cytotox inactive, SW480 rerep -9.5% and HT1080-NT tox -0.4%.
`CCCOc1ccc(C(=O)NNC(=S)NC(=O)c2ccccc2)cc1` gave KB-V1 cytotox inactive, MCF10A rerep 6.2%, HT1080 IDH1KD tx inconclusive, KB-3-1 cytotox inactive, SW480 rerep inconclusive and HT1080-NT tox inconclusive.
Cn1c(Cn2nnc3ccccc32)nnc1SCC(=O)N1c2ccccc2Sc2ccccc21 was read as KB-V1 cytotox 16.4µM*, MCF10A rerep inconclusive, HT1080 IDH1KD tx inconclusive, KB-3-1 cytotox inactive, SW480 rerep 3.6% and HT1080-NT tox inconclusive.
`O=C(Nc1ccc2oc(=O)ccc2c1)c1ccc(-c2ccccc2[N+](=O)[O-])o1` gave KB-V1 cytotox inactive, MCF10A rerep 11.6µM*, HT1080 IDH1KD tx inconclusive, KB-3-1 cytotox inactive, SW480 rerep inconclusive and HT1080-NT tox 18.4µM*.
`CN1CCN(/N=C/c2c3ccccc3c(Cl)c3ccccc23)CC1` gave KB-V1 cytotox inconclusive, MCF10A rerep inconclusive, HT1080 IDH1KD tx 20.6µM*, KB-3-1 cytotox inactive, SW480 rerep inconclusive and HT1080-NT tox 23.1µM*.
For O=C(NCc1ccc(Cl)cc1)c1noc2c1CCCCC2 the results were KB-V1 cytotox 20.6µM*, MCF10A rerep -17.3%, HT1080 IDH1KD tx 2.4%, KB-3-1 cytotox inactive, SW480 rerep inconclusive and HT1080-NT tox -5.2%.
Screening CN(CC(=O)Nc1cccc(F)c1)C(=O)c1ccc(C2SCCS2)cc1 returned KB-V1 cytotox 18.4µM*, MCF10A rerep 19.7%, HT1080 IDH1KD tx -18.2%, KB-3-1 cytotox inconclusive, SW480 rerep -12.5% and HT1080-NT tox -4.8%.
CCN1CCN(c2cc(C(C)C)nc3c(-c4ccccc4)c(C)nn23)CC1 was read as KB-V1 cytotox inconclusive, MCF10A rerep inconclusive, HT1080 IDH1KD tx 16.4µM*, KB-3-1 cytotox inactive, SW480 rerep -48.1% and HT1080-NT tox inconclusive.
For CC1(C)Cc2ccccc2-c2nnc(SCc3ccccc3)n21 the results were KB-V1 cytotox inactive, MCF10A rerep -3.8%, HT1080 IDH1KD tx -12.1%, KB-3-1 cytotox inactive, SW480 rerep -3.8% and HT1080-NT tox -6.3%.
`COc1cccc(/C=N/NC(=O)c2cc(-c3ccccn3)nc3ccccc23)c1O` gave KB-V1 cytotox inconclusive, MCF10A rerep -2.7%, HT1080 IDH1KD tx inconclusive, KB-3-1 cytotox inconclusive, SW480 rerep 1.64µM* and HT1080-NT tox inconclusive.
`O=C(NCCOc1ccccc1)c1cc([N+](=O)[O-])ccc1N1CCOCC1` gave KB-V1 cytotox inconclusive, MCF10A rerep 10.3µM*, HT1080 IDH1KD tx 7.31µM*, KB-3-1 cytotox inconclusive, SW480 rerep 2.91µM* and HT1080-NT tox inconclusive.
For Cc1ccc(NC(=O)Cn2c(=O)c3cc(Cl)ccc3n3nncc23)cc1 the results were KB-V1 cytotox inconclusive and KB-3-1 cytotox inactive.
Nc1nc(Nc2ccc(Cl)cc2)nc(NCc2ccco2)c1[N+](=O)[O-] was read as KB-V1 cytotox 16.4µM*, MCF10A rerep inconclusive, HT1080 IDH1KD tx 18.4µM*, KB-3-1 cytotox inactive, SW480 rerep -122.3% and HT1080-NT tox inconclusive.
Screening COc1cc2c(cc1OC)C(c1ccc3c(c1)OCO3)C1=C(CC(C)(C)CC1=O)N2 (centres undefined) returned KB-V1 cytotox 0.731µM*, MCF10A rerep inconclusive, HT1080 IDH1KD tx -0.8%, KB-3-1 cytotox inactive, SW480 rerep -4.4% and HT1080-NT tox 3.5%.
Screening CN1C(=O)C(O)(CC(=O)/C=C/c2ccco2)c2cc(Br)ccc21 (centres undefined) returned KB-V1 cytotox inactive, MCF10A rerep inconclusive, HT1080 IDH1KD tx -14.0%, KB-3-1 cytotox inconclusive, SW480 rerep inconclusive and HT1080-NT tox -18.1%.
Screening COc1ccccc1-c1nnc(SC/C(O)=C(\C#N)c2nc3ccccc3[nH]2)n1C1CCCCC1 returned KB-V1 cytotox inactive, MCF10A rerep inconclusive, HT1080 IDH1KD tx -26.5%, KB-3-1 cytotox inactive, SW480 rerep -703.7% and HT1080-NT tox -21.4%.
`O=c1c2cccnc2n(Cc2ccc(Cl)cc2)c(=O)n1Cc1ccc(F)cc1` gave KB-V1 cytotox inconclusive and KB-3-1 cytotox inactive.
For CC(C)(C)C(=O)Nc1nnc(SCc2cccc(F)c2)s1 the results were KB-V1 cytotox inactive, MCF10A rerep 0.651µM*, HT1080 IDH1KD tx 2.1%, KB-3-1 cytotox inactive, SW480 rerep -9.8% and HT1080-NT tox 2.0%.
Screening NC(=O)CSc1nc(N)c2c3c(sc2n1)CCCCC3 returned KB-V1 cytotox inconclusive, MCF10A rerep 15.7%, HT1080 IDH1KD tx 8.0%, KB-3-1 cytotox inactive, SW480 rerep -5.6% and HT1080-NT tox 11.7%.
`Cc1csc(SCC(=O)Nc2nc(-c3ccccc3)cs2)n1` gave KB-V1 cytotox inactive, MCF10A rerep 4.1%, HT1080 IDH1KD tx 5.7%, KB-3-1 cytotox inactive, SW480 rerep -1.5% and HT1080-NT tox 12.8%.
Cc1ccc(C(=O)Nc2ccc(-n3c(C)nc4ccccc4c3=O)cc2)cc1[N+](=O)[O-] was read as KB-V1 cytotox inactive and KB-3-1 cytotox inactive.
For NCC1CC2c3ccccc3C1c1ccccc12 (centres undefined) the results were KB-V1 cytotox inactive, MCF10A rerep 12.9%, HT1080 IDH1KD tx -16.0%, KB-3-1 cytotox inactive, SW480 rerep 23.1µM* and HT1080-NT tox -20.2%.
For O=C1OCC/C1=C\c1ccc2c(c1)OCO2 the results were KB-V1 cytotox inactive, MCF10A rerep 8.3%, HT1080 IDH1KD tx 4.9%, KB-3-1 cytotox inactive, SW480 rerep 9.8% and HT1080-NT tox -1.1%.
For COC(=O)c1ccc(NC(=O)c2cc(=O)c3ccc(C)cc3o2)cc1 the results were KB-V1 cytotox inactive and KB-3-1 cytotox inactive.
For O=C(COc1ccccc1)N(CCc1ccccc1)c1nc(-c2ccc(F)cc2)cs1 the results were KB-V1 cytotox 14.6µM*, MCF10A rerep 28.3%, HT1080 IDH1KD tx 21.3%, KB-3-1 cytotox inactive, SW480 rerep 11.0% and HT1080-NT tox 18.6%.
`Cc1ccccc1C(=O)Nc1ccc2nc(SCC(=O)N3CCc4ccccc43)sc2c1` gave KB-V1 cytotox inactive and KB-3-1 cytotox inactive.
`CCc1ccc(C(=O)COC(=O)C(Cc2c[nH]c3ccccc23)NC(=O)c2ccc(CC)cc2)cc1` (centres undefined) gave KB-V1 cytotox inactive and KB-3-1 cytotox inactive.

From PubChem BioAssay
